This is an account of results in PubChem BioAssay (Tox21).

Results filed as inconclusive are left out. Active and inactive are the calls of the source. Calls come from the whole dose curve.
% is set by controls: 0 for no effect and ±100 for the full control effect.

For this assay, the target named is Vitamin D3 receptor (Homo sapiens) (UniProt P11473). The assay can be described thus: qHTS assay to identify small molecule agonists of the vitamin D receptor (VDR) signaling pathway (AID 743222). Conditions: HEK293T VDR-UAS-bla, beta-lactamase FRET ratio, 16 h; series mostly up to 63.5 µM. The procedure, abridged: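 Agonist activity measured in VDR-bla reporter cells. Exposure 16 h, 37C, 5% CO2; detection by B/G FRET substrate, 2 h RT.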
Chain of Vitamin D3 receptor (Homo sapiens) (P11473 whole entry, looked up): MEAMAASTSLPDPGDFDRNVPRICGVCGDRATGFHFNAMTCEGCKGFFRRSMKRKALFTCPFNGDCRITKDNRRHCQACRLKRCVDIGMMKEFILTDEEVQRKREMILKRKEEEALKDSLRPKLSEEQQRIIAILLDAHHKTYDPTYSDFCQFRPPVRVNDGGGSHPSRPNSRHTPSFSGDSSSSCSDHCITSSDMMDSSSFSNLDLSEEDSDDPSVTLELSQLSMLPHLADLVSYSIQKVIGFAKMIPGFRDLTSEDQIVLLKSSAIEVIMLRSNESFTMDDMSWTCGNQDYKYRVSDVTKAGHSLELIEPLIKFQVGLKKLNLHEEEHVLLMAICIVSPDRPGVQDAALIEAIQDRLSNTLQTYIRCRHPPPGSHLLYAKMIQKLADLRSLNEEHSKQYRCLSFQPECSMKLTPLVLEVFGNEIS
`CC(=O)CCc1ccc(O)cc1`: the outcome was inactive.

Consider `OC[C@H]1O[C@@H]2O[C@H]3[C@H](O)[C@@H](O)[C@@H](O[C@H]4[C@H](O)[C@@H](O)[C@@H](O[C@H]5[C@H](O)[C@@H](O)[C@@H](O[C@H]6[C@H](O)[C@@H](O)[C@@H](O[C@H]7[C@H](O)[C@@H](O)[C@@H](O[C@H]8[C@H](O)[C@@H](O)[C@@H](O[C@H]9[C@H](O)[C@@H](O)[C@@H](O[C@H]1[C@H](O)[C@H]2O)O[C@@H]9CO)O[C@@H]8CO)O[C@@H]7CO)O[C@@H]6CO)O[C@@H]5CO)O[C@@H]4CO)O[C@@H]3CO`, for which the result was inactive.

Take `CC(C)COC(=O)C(C)C`: the result was inactive.

In the case of `Cc1nccn1CC1CCc2c(c3ccccc3n2C)C1=O` (stereo unspecified), the outcome was inactive.

Regarding `O=C(O)c1cccc(C(=O)O)n1`, the result was inactive.

On to `C=CCOCC(O)CS(=O)(=O)O` (stereo unspecified), for which the result was inactive.

As to `COc1cccc(OC)c1`, the result was inactive.

Consider `CCOC(=O)Cn1c(=O)sc2cccc(Cl)c21`, for which the outcome was inactive.

Take `O=C(O)C(O)[C@H](O)[C@@H](O)[C@H](O)[C@H](O)CO` (stereo partly specified): the outcome was inactive.

Turning to `NS(=O)(=O)c1cc(C2(O)NC(=O)c3ccccc32)ccc1Cl` (stereo unspecified), the result was inactive.

As for `N#CC1(O)CCCCC1`, the result was inactive.

For `O=C1OC(=O)c2cc([N+](=O)[O-])ccc21`, the outcome was inactive.

Turning to `C=C(C)C(=O)NCCCN(C)C`, the result was inactive.

As to `O=C1CC2(CCCC2)CC(=O)N1`, the result was inactive.

Consider `FC(F)(F)C(F)(F)C(F)(F)C(F)(F)C(F)(F)C(F)(F)C(F)(F)C(F)(F)C(F)(F)C(F)(F)F`, for which the activation was 0.833% [at 6.01 µM] (inactive).

Regarding `N#CCc1ccccc1[N+](=O)[O-]`, the outcome was inactive.
